The list is not random: actives were taken first. Their share in the collection is about 9.9%.
HPGD block: qHTS Assay for Inhibitors of HPGD (15-Hydroxyprostaglandin Dehydrogenase); hit rate 4.3% among 150,000; purified HPGD, NADH fluorescence kinetic, PGE2 substrate; Potency, µM, for inactives: at the top dose activity change, negative = inhibition, most hits filed as inhibitors
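20 nM HPGD preincubated 15 min at room temperature with compound in 50 mM Tris-HCl pH 8, 0.01% Tween 20. Started with 1 mM NAD+ and 30 uM prostaglandin E2; NADH fluorescence (360/450 nm) read 5 times over 30-s intervals, last minus first.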
JMJD2E inh: qHTS Assay for Inhibitors of Human Jumonji Domain Containing 2E (JMJD2E). Lysine-specific demethylase 4E (Homo sapiens), B2RXH2. Potency, µM (highest dose often 57.1 µM), for inactives: top-dose activity change, negative = inhibition, most hits filed as inhibitors. JMJD2E catalytic domain, FDH-coupled NADH fluorescence (FDH is formaldehyde dehydrogenase). hit rate 1.6% among 230,000;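 note: 0% = wells with enzyme and -100% = buffer wells without enzyme; nearly all actives have a fitted effect of over 50% in size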
ALDH1A1 block: qHTS Assay for Inhibitors of Aldehyde Dehydrogenase 1 (ALDH1A1); Purified ALDH1A1, NADH fluorescence, propionaldehyde substrate; Potency, µM (doses to about 75.3 µM), for the others: at the highest dose activity, negative = inhibition, hits mostly inhibitors; hit rate 7.3% among 220,000;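 note: plate controls were no enzyme wells and a reference inhibitor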
Target sequence (P00352 whole entry, looked up): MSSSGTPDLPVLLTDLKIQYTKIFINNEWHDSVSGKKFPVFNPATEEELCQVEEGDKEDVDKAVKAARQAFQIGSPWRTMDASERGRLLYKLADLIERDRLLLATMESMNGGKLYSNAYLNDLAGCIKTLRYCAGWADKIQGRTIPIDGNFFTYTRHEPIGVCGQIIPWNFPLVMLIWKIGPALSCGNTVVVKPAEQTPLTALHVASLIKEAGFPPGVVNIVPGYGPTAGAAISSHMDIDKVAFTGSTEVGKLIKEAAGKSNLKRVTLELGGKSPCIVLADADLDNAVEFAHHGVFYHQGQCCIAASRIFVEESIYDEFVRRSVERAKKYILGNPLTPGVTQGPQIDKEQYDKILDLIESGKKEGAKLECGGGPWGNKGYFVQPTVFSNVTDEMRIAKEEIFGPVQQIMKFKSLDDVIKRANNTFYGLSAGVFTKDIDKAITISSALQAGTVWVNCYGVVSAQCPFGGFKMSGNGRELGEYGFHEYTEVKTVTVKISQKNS
Tau ThT inhib: qHTS for Inhibitors of Tau Fibril Formation, Thioflavin T Binding; Microtubule-associated protein tau (Homo sapiens), P10636; recombinant tau K18 P301L, heparin-induced fibrillization, ThT fluorescence; Potency, µM (series often up to 57.4 µM), for the others: at the top dose activity, negative = inhibition, actives largely listed as inhibitors; hit rate 2.1% among 270,000; active = well fitted curve in the direction sought with a large enough effect; inconclusive = small, poorly fitted or top-dose-only effect, or another doubt; inactive = no such curve, though single readings can be large; an effect the other way counts as inactive or inconclusive; note: nearly all actives have a fitted effect of over 55% in size
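Using a mix of unlabeled (15 uM) and Alexa 594-labeled (0.24 uM) tau K18 P301L, heparin-triggered fibrillization over 6 hr at 37 C was scored by ThT fluorescence.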
Tau fibril FP: qHTS for Inhibitors of Tau Fibril Formation, Fluorescence Polarization | Microtubule-associated protein tau (Homo sapiens), P10636 | K18 P301L tau heparin fibrillization, Alexa594 FP, 6 h | Potency, µM (top dose mostly 57.7 µM), inactives show at the top dose activity, negative = inhibition, usual class: inhibitors | hit rate 0.39% among 280,000 | AID 1468, 2008; active = well fitted curve in the direction sought with a large enough effect; inconclusive = small, poorly fitted or top-dose-only effect, or another doubt; inactive = no such curve, though single readings can be large; an effect the other way counts as inactive or inconclusive; note: nearly all actives have a fitted effect of over 55% in size
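Steps: dispense K18 P301L tau (15 uM plus 0.24 uM Alexa 594 tracer, final) in pH 7 sodium acetate; add compound; add heparin (20 uM final); incubate 6 hr, 37 C; add ThT (30 uM final); after 1 hr ambient, read FP.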
Tau fluor cs: Counterscreen qHTS for Inhibitors of Tau Fibril Formation, Fluorescence Polarization; tau K18 P301L Alexa594 fluorescence, heparin fibrillization; Potency, µM (top dose mostly 57.7 µM), for inactives: top-dose activity change, negative = decrease; hit rate 0.93% among 280,000; active = well fitted curve in the direction sought with a large enough effect; inconclusive = small, poorly fitted or top-dose-only effect, or another doubt; inactive = no such curve, though single readings can be large; an effect the other way counts as inactive or inconclusive; note: nearly all actives have a fitted effect of over 55% in size
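Human tau K18 P301L (15 uM unlabeled, 0.24 uM Alexa 594-labeled) in 100 mM sodium acetate pH 7 with 20 uM heparin, 6 hr at 37 C. ThT 30 uM added, 1 hr ambient; Alexa 594 FP and total fluorescence read at 555/632 nm.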
* hit, by the source's call; ? = inconclusive; · = not tested or not shown; ! = repeats disagree; [ ] = another dose, or the depositor's remark. Unless noted, calls come from the whole dose curve; as a rule, active = well fitted inhibition curve with a large enough effect (not every such curve was filed as active); inconclusive = small, poorly fitted or top-dose-only effect, or another doubt; inactive = no such curve, though single readings can be large or run the other way. Unless noted, % is set by controls: 0 for no effect and ±100 for the full control effect; potency is the fitted concentration of half-maximal effect.

SMILES | HPGD block | JMJD2E inh | ALDH1A1 block | Tau ThT inhib | Tau fibril FP | Tau fluor cs
CN(c1ccccc1)S(=O)(=O)c1ccc(C(=O)Nc2nccs2)cc1 | -11% | -5% | -104% | 0% | -13% | -13%
O=c1cc(-c2ccccc2)n2c(SCc3ccc([N+](=O)[O-])cc3)nnc2[nH]1 | · | · | · | ? | 2% | -12%
O=C(Nc1cc(Sc2ccccn2)cc([N+](=O)[O-])c1)c1ccc(Cl)cc1 | -11% | 0% | 1% | -14% | -9% | 10µM*[quencher]
CN1C(=O)c2ccc(C(=O)NC3CCCCC3)cc2C1=O | -11% | -7% | ? | -9% | -1% | -10%
C[C@@H](NC(=O)/C(C#N)=C/c1ccc(O)c(O)c1)c1ccccc1 | -27% | 22µM* | -7% | ? | 4% | ?
O=C1/C(=C/c2ccc(N3CCCC3)cc2)NC(=S)N1C1CC1 | -7% | 2% | 16µM* | ? | -3% | ?
CN(c1ccc(C(=O)Nc2nccs2)cc1)S(=O)(=O)c1ccccc1 | 8.9µM* | -7% | 17% | -5% | -3% | -23%
O=C(O)c1ccc2c(c1)C1C=CCC1C(c1cc3c(cc1Br)OCO3)N2 (centres undefined) | · | -11% | 6% | -8% | 4% | -13%
CCC(=O)NC1=C(Cl)C(=O)C(NC(=O)CC)=C(Cl)C1=O | · | ? | ? | 2µM* | 3.5µM* | ?
Oc1c(Br)cc(Br)cc1C=NCc1ccc(F)cc1 | · | ? | ? | 20µM* | ? | -7%
CCOC(=O)/C(=N/Nc1ccc(Cl)cc1)Sc1nnnn1-c1ccc(C)cc1 | -11% | 8% | 1% | -9% | 7% | -21%
Cc1nn(CC(=O)Nc2cccnc2)c(C)c1[N+](=O)[O-] | · | 7% | -2% | -6% | 4% | -10%
FC(F)(F)c1ccccc1Cl | -4% | · | -21% | · | · | ·
CC(C)Oc1cccc(NC(=O)C2CCN(S(=O)(=O)Cc3ccccc3)CC2)c1 | · | · | · | -1% | -15% | -5%
O=C(NN=C1CCCCCCC1)c1ccc(F)cc1 | · | 49% | -12% | -4% | -1% | 4%
CN(Cc1ccccc1)S(=O)(=O)c1cccc2cccnc12 | 22µM* | 0% | 8.9µM* | -7% | -9% | -14%
Cc1ccc(S(=O)(=O)NCCCCCC(=O)Nc2c(C)n(C)n(-c3ccccc3)c2=O)cc1 | · | -6% | 13µM* | 6% | 4% | 8%
O=Cc1cccc(OC(=O)c2ccc(Cl)cc2Cl)c1 | 16µM* | 3% | -14% | ? | -7% | -14%
COCCNC(=S)N(CCc1c(C)[nH]c2ccc(F)cc12)Cc1cccs1 | · | -12% | ? | -13% | 13% | 14µM*[quencher]
Cc1ccc(S(=O)(=O)N2CCCCC2C(=O)N2CCN(c3ccccc3F)CC2)cc1 (centres undefined) | -3% | 2% | -3% | -14% | 3% | -13%
CCc1ccc(N2C(=O)C(Cl)=C(N3CCOCC3)C2=O)cc1 | -11% | -1% | ? | 13% | 1% | 11%
O=C(Nc1ccccc1-c1ccccc1)C1CCC1 | · | -14% | 3.2µM* | -3% | 6% | -1%
Cc1ccc(NCc2ccccc2O)cc1C | · | -7% | -10% | ? | 14% | ?
CCCCOC(=O)c1ccc(NC(=O)CSCc2n[nH]c(=O)[nH]2)cc1 | -15% | 6% | 13µM* | -7% | -3% | -11%
